PubChem BioAssay AID1159580 (chemical genetic matrix, 2015)
About 2,000 (36%) of roughly 5,500 compounds were called active. About 18% were inconclusive and are not listed. Rule as the data show it: active = normalized growth mostly below about 0.91 (no sharp cut-off); inconclusive = no clear call, values can overlap the other calls; inactive = mostly above about 0.92. This is one part of the list.

Assay: chemical genetic growth profiling, strain panel (AID 1159580);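 also: tested at 20 µM; growth read once vehicle control cultures reached saturation at 30 °C; 1 = growth at the plate median or of vehicle wells; lower values mean less growth of the strain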
Settings: S. cerevisiae deletion strains, growth OD

Measured: normalized growth

Nc1ncnc2c1nc(Br)n2C1OC2COP(=O)(O)O[C@@H]2C1O (some centres not stated)
inactive: locus YAL040C, strain CLN3, active compounds read low 0.986 | locus YDR150W, strain NUM1, active compounds read low 0.999 | locus YER002W, strain NOP16, active compounds read low 0.996 | locus YGR078C, strain PAC10, active compounds read low 1.01 | locus YJR075W, strain HOC1, active compounds read low 1 | locus YMR263W, strain SAP30, active compounds read low 0.999 | locus YNL175C, strain NOP13, active compounds read low 0.986 | locus YNL197C, strain WHI3, active compounds read low 1.02 | locus YNL224C, strain SQS1, active compounds read low 0.999 | locus YOR083W, strain WHI5 (second series), active compounds read low 1.02 | locus YPL055C, strain LGE1, active compounds read low 1.01

Clc1ccc(N/N=C\c2sccc2Oc2ccccc2)cc1
inactive: locus YAR019C, strain CDC15, active compounds read low 0.971 | locus YBL105C, strain PKC1, active compounds read low 0.979 | locus YBR135W, strain CKS1, active compounds read low 0.966 | locus YBR136W, strain MEC1, active compounds read low 0.963 | locus YBR160W, strain CDC28, active compounds read low 0.965 | locus YDL017W, strain CDC7, active compounds read low 0.974 | locus YDL028C, strain MPS1, active compounds read low 0.968 | locus YDL101C, strain DUN1, active compounds read low 0.951 | locus YDL108W, strain KIN28, active compounds read low 0.969 | locus YDL132W, strain cdc53, active compounds read low 0.964 | locus YDR052C, strain DBF4, active compounds read low 0.95 | locus YDR054C, strain cdc34, active compounds read low 0.963 | locus YDR226W, strain ADK1, active compounds read low 0.96 | locus YFL009W, strain cdc4, active compounds read low 0.968 | locus YFL029C, strain CAK1, active compounds read low 0.959 | locus YFR003C, strain YPI1, active compounds read low 0.975 | locus YFR028C, strain CDC14, active compounds read low 0.965 | locus YIL147C, strain SLN1, active compounds read low 0.969 | locus YJL128C, strain PBS2, active compounds read low 0.864 | locus YJR016C, strain ILV3, active compounds read low 0.947 | locus YKL193C, strain SDS22, active compounds read low 0.968 | locus YMR001C, strain CDC5, active compounds read low 0.972 | locus YMR277W, strain FCP1, active compounds read low 0.977 | locus YNL006W, strain LST8, active compounds read low 0.968 | locus YNL161W, strain CBK1, active compounds read low 0.974 | locus YNL207W, strain RIO2, active compounds read low 0.969 | locus YNL222W, strain SSU72, active compounds read low 0.966 | locus YOL078W, strain AVO1, active compounds read low 0.97 | locus YOR329C, strain SCD5, active compounds read low 0.978 | locus YPL209C, strain IPL1, active compounds read low 0.977 | locus YPR025C, strain CCL1, active compounds read low 0.963 | locus YPR106W, strain ISR1, active compounds read low 0.967 | locus YPR111W, strain DBF20, active compounds read low 0.963 | strain NNK1, active compounds read low 0.979 | strain TSCII, active compounds read low 0.966
active: locus YDL214C, strain PRR2, active compounds read low 0.335 | locus YDR477W, strain SNF1, active compounds read low 0.275 | locus YER123W, strain YCK3, active compounds read low 0.184 | locus YER133W, strain GLC7, active compounds read low 0.345 | locus YFR019W, strain FAB1, active compounds read low 0.313 | locus YGR040W, strain KSS1, active compounds read low 0.268 | locus YGR052W, strain FMP48, active compounds read low 0.21 | locus YGR092W, strain DBF2, active compounds read low 0.115 | locus YHR030C, strain SLT2, active compounds read low 0.125 | locus YHR079C, strain IRE1, active compounds read low 0.474 | locus YHR082C, strain KSP1, active compounds read low 0.361 | locus YHR205W, strain SCH9, active compounds read low 0.43 | locus YJL095W, strain BCK1, active compounds read low 0.125 | locus YJL157C, strain FAR1, active compounds read low 0.316 | locus YJR066W, strain TOR1 (second series), active compounds read low 0.423 | locus YJR066W, strain TOR1, active compounds read low 0.241 | locus YKL048C, strain ELM1, active compounds read low 0.468 | locus YKL067W, strain YNK1, active compounds read low 0.303 | locus YKL101W, strain HSL1, active compounds read low 0.353 | locus YKL203C, strain TOR2, active compounds read low 0.34 | locus YLR113W, strain HOG1, active compounds read low 0.275 | locus YLR133W, strain CKI1, active compounds read low 0.28 | locus YLR403W, strain SFP1, active compounds read low 0.242 | locus YML070W, strain DAK1, active compounds read low 0.293 | locus YMR205C, strain PFK2 (second series), active compounds read low 0.47 | locus YNL020C, strain ARK1, active compounds read low 0.382 | locus YNL183C, strain NPR1, active compounds read low 0.393 | locus YNL307C, strain MCK1 (second series), active compounds read low 0.147 | locus YOL136C, strain PFK27, active compounds read low 0.312 | locus YOR061W, strain CKA2, active compounds read low 0.19 | locus YOR119C, strain RIO1, active compounds read low 0.299 | locus YOR231W, strain MKK1, active compounds read low 0.477 | locus YPL031C, strain PHO85, active compounds read low 0.295 | locus YPL153C, strain RAD53, active compounds read low 0.279 | locus YPL204W, strain HRR25, active compounds read low 0.338 | locus YPL256C, strain CLN2, active compounds read low 0.275
